In PubChem BioAssay (Tox21):
Several values for one entry are separate records, joined by “and”; a condition that tells them apart may be missing. Identical values can stand only once. Records with an inconclusive call do not appear. Where a call stands in place of a potency, no number is given. Some compounds were tested as several samples or in several runs, with calls that do not always agree. Activity calls are given as the source filed them. Unless noted, the call rests on the fitted dose curve; in most records, active means well fitted curve in the direction sought with a large enough effect in the repeat runs; inconclusive means weak or mixed curves; inactive means no such curve, though single readings can be large; an effect the other way counts as inactive or inconclusive.

What was measured:
[1] = qHTS assay to identify small molecule agonists of the vitamin D receptor (VDR) signaling pathway - cell viability counter screen (AID 743224); further: series mostly up to about 63 µM; nearly all actives have a fitted effect of over 50% in size
In short: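 Cytotoxicity counter screen: VDR-bla cells, 16 h compound exposure at 37C, 5% CO2; CellTiter-Glo luminescence, 30 min RT, same wells as bla read.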

[2] = qHTS assay to identify small molecule antagonists of the vitamin D receptor (VDR) signaling pathway - cell viability counter screen (AID 743225); further: nearly all actives have a fitted effect of over 50% in size
In short: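 Cytotoxicity counter screen read by CellTiter-Glo luminescence (30 min, room temperature) in the same wells as the VDR-bla antagonist readout. HEK 293T VDR-UAS-bla cells had 16 h at 37C with compound and 3 nM (final) 1-alpha,25-dihydroxyvitamin D3, then 2 h with FRET substrate.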

[3] = qHTS assay to identify small molecule agonists of the NFkB signaling pathway (AID 1159509; active means well fitted curve in the direction sought with a large enough effect in the signal ratio in the repeat runs, not every such curve was filed as active; the % refers to the signal ratio; further: series mostly up to about 61 µM)
In short: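 Agonist activity was read as beta-lactamase-driven FRET change (460 and 530 nm emission, 405 nm excitation) following 1.5 hr substrate loading at room temperature. Beforehand, ME-180 NFkB-bla reporter cells were treated with compounds for 5 hr at 37 C.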

[4] = qHTS assay to identify small molecule agonists of the NFkB signaling pathway - cell viability counter screen (AID 1159515; calls by dose curve; further: series mostly up to about 61 µM; nearly all actives have a fitted effect of over 55% in size)
In short: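 ME-180 NFkB-bla cells, 2,000/well; overnight attach; compound 5 hr, 37 C/5% CO2; LiveBLAzer substrate 1.5 hr RT; then CellTiter-Glo in same wells, 30 min RT, luminescence read.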

[5] = qHTS assay to identify small molecule agonists of the endoplasmic reticulum stress response signaling pathway (AID 1159516; active means well fitted activation curve with a large enough effect in the signal ratio in the repeat runs, not every such curve was filed as active; the % refers to the signal ratio)
In short: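 HeLa ESRE-bla reporter line; cpd 5 h, 37 C/5% CO2; LiveBLAzer B/G FRET substrate 2 h RT; ex 405, em 460/530 nm.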

[6] = qHTS assay to identify small molecule agonists of the endoplasmic reticulum stress response signaling pathway - cell viability counter screen (AID 1159517; calls by dose curve;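 further: HeLa cells carrying an ER stress response element beta-lactamase reporter; series mostly up to about 61 µM; nearly all actives have a fitted effect of over 50% in size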)
In short: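 Cpd-treated ESRE-bla HeLa (5 hr, 37 C) → LiveBLAzer 2 hr RT → CellTiter-Glo 30 min RT → luminescence.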

[7] = qHTS assay to identify small molecule antagonists of the retinoid-related orphan receptor gamma (ROR-gamma) signaling pathway - cell viability counter screen (AID 1159520); further: nearly all actives have a fitted effect of over 50% in size
In short: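 Tet-on ROR gamma CHO cells (1,000/well) were plated 4 hr, given compounds in DMSO for 2 hr at 37 C, then induced with 1 uM final doxycycline for 16 hr. Viability was read as ATP by CellTiter-Glo luminescence after 30 min.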

[8] = molecular target: Nuclear receptor ROR-gamma (Homo sapiens) (UniProt P51449); assay: qHTS assay to identify small molecule antagonists of the retinoid-related orphan receptor gamma (ROR-gamma) signaling pathway (AID 1159521; further: nearly all actives have a fitted effect of over 50% in size; further: potency means the concentration at half of the fitted maximal effect)
In short: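 Antagonist read-out: drop in luminescence (ONE-Glo) from an RORE-LUC reporter in CHO cells with doxycycline-inducible ROR-gamma; 2 hr compound pretreatment, 1 uM doxycycline, 16 hr incubation at 37 C.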

[9] = qHTS assay to identify small molecule agonists of the AP-1 signaling pathway - cell viability counter screen (AID 1159525; calls by dose curve; further: nearly all actives have a fitted effect of over 55% in size; further: potency means the concentration at half of the fitted maximal effect)
In short: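 Each titration point was normalised to DMSO and tetra n-octyl ammonium bromide controls. The read was Cell Titer Glo luminescence after 30 min at RT, following 5 h compound exposure of ME-180 AP-1-bla cells at 37 °C.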

[10] = qHTS assay to identify small molecule agonists of the AP-1 signaling pathway (AID 1159526; calls by dose curve)
[11] = molecular target: Retinoic acid receptor RXR-alpha (Homo sapiens) (UniProt P19793); assay: qHTS assay to identify small molecule agonists of the RXR signaling pathway (AID 1159527; calls by dose curve; further: nearly all actives have a fitted effect of over 35% in size)
Retinoic acid receptor RXR-alpha (Homo sapiens), sequence (P19793 whole entry, looked up): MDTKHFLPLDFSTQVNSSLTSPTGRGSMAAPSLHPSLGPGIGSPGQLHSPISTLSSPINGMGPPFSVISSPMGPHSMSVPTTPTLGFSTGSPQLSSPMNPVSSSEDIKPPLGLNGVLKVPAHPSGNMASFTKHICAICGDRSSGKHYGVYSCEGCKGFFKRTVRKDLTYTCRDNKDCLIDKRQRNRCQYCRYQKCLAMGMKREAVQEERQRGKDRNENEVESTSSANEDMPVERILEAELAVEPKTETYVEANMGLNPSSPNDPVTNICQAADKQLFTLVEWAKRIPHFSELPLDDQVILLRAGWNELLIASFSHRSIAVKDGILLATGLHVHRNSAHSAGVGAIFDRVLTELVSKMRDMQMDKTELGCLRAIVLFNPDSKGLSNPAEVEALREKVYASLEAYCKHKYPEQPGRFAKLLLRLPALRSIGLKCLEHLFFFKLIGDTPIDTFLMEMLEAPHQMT
In short: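 Agonist-mode beta-lactamase reporter assay: HEK 293T RXR-alpha-UAS-bla cells treated 16 hr at 37 C with compounds, 9-cis retinoic acid as positive control. LiveBLAzer FRET substrate, 405 nm excitation, 460/530 nm emission.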

[12] = qHTS assay to identify small molecule agonists of the RXR signaling pathway - cell viability counter screen (AID 1159529); further: nearly all actives have a fitted effect of over 50% in size; further: potency means the concentration at half of the fitted maximal effect; on activity change, negative = cytotoxicity: series mostly up to about 77 µM
In short: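 CellTiter-Glo luminescence gave viability in the wells also read for beta-lactamase. Cells (RXR-alpha-UAS-bla HEK 293T, 2% charcoal-stripped FBS medium) had 5 hr plating, then 16 hr compound exposure at 37 C; tetraoctyl ammonium bromide served as positive control.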

[13] = qHTS assay to identify small molecule antagonists of the retinoid acid receptor (RAR) signaling pathway - cell viability counter screen (AID 1159551); further: nearly all actives have a fitted effect of over 35% in size
In short: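 C3RL4 RARE-luciferase line; cpds + retinol 1 uM final, 6 h, 37 C/5% CO2; CellTiter-Glo ATP luminescence, 30 min RT.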

[14] = qHTS assay to identify small molecule antagonists of the retinoic acid receptor (RAR) signaling pathway (AID 1159552; further: nearly all actives have a fitted effect of over 50% in size)
In short: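 Luminescent RARE reporter read-out in C3RL4 cells: 6 hr co-treatment at 37 C of test compounds with retinol at 1 uM final. Cells plated overnight beforehand; luciferase reagent incubated 30 min at room temperature before reading.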

[15] = qHTS assay to identify small molecule agonists of the retinoic acid receptor (RAR) signaling pathway (AID 1159553); further: potency means the concentration at half of the fitted maximal effect
In short: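 RARE-luc C3RL4 cells; overnight attachment 37 C/5% CO2; compound (DMSO) 6 hr; luciferase reagent, 30 min RT; luminescence read-out.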

[16] = qHTS assay to identify small molecule antagonists of the estrogen related receptor (ERR) signaling pathway - cell viability counter screen (AID 1224818); further: series mostly up to about 46 µM
In short: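 Fluorescence from CellTiter-Fluor, read 30 min after reagent addition at 37 C, measured viability of ERR cells exposed to compounds for 17.5 h. Cells had settled 6 h before dosing.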

[17] = qHTS assay to identify small molecule antagonists of the estrogen related receptor signaling pathway with the pleiotropic PPARgamma coactivator (PGC) cell viability counter screen (AID 1224822; further: series mostly up to about 46 µM)
In short: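 Fluorescence read-out of CellTiter-Fluor after 30 min at 37 C; PGC/ERR cells, 2,000 per well, had been exposed to DMSO-dissolved compounds for 17.5 h following a 6 h pre-incubation.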

Structure (SMILES)	Potency [1]	Potency [2]	outcome [3]	outcome [4]	outcome [5]	Potency [6]	Potency [7]	Potency [8]	Potency [9]	Potency [10]	Potency [11]	Potency [12]	Potency [13]	Potency [14]	Potency [15]	activity change, negative = cytotoxicity [6]	outcome [16]	outcome [17]
Nc1cc(-c2ccncc2)c[nH]c1=O	inactive	inactive	inactive	inactive	inactive	inactive	inactive	inactive	inactive	inactive	inactive	inactive	inactive	inactive	inactive	–	–	–
OC[C@@H](O)[C@@H](O)[C@H](O)[C@@H](O)CO	inactive	inactive	inactive	inactive	inactive	inactive	inactive	inactive	inactive	inactive	inactive	–	inactive	inactive	inactive	–	–	–
Cc1ccc(C(=O)O)o1	inactive	inactive	inactive	inactive	inactive	inactive	inactive	inactive	inactive	inactive	–	–	inactive	–	–	–	–	–
CC(C)(C)C1CCC(O)CC1 (configuration not stated)	inactive	inactive	inactive	inactive	inactive	inactive	inactive	inactive	inactive	inactive	inactive	inactive	inactive	inactive	inactive	–	–	–
O=C1N=C(O)CN1/N=C/c1ccc(-c2ccc([N+](=O)[O-])cc2)o1	inactive	inactive	inactive	inactive	inactive	inactive	inactive	inactive	inactive	inactive	–	inactive	inactive	–	–	–	–	–
Oc1ccc(OCc2ccccc2)cc1	inactive	inactive	inactive	inactive	inactive	inactive	inactive	inactive	inactive	inactive	inactive	inactive	inactive	inactive	4.24 µM (active) and inactive	–	–	–
CCCCC(CC)COC(C)=O (configuration not stated)	inactive	inactive	inactive	inactive	inactive	inactive	inactive	inactive	inactive	inactive	inactive	–	inactive	inactive	inactive	–	–	–
CCC(C)C=O (configuration not stated)	inactive	inactive	inactive	inactive	inactive	inactive	inactive	inactive	inactive	inactive	inactive	–	inactive	inactive	inactive	–	–	–
CCCCCCCCC	inactive	inactive	inactive	inactive	inactive	inactive	inactive	inactive	inactive	inactive	inactive	inactive	inactive	–	–	–	–	–
CCCCCCCCCCCCOCC1CO1 (configuration not stated)	inactive	inactive	inactive	inactive	inactive	inactive	inactive	inactive	inactive	inactive	inactive	inactive	inactive	inactive	inactive	–	–	–
C=CC(=O)OCCCCCCCC(C)C	inactive	inactive	inactive	inactive	inactive	inactive	inactive	inactive	inactive	inactive	inactive	inactive	inactive	inactive	inactive	–	–	–
NCCNCCNCCNCCN	inactive	inactive	inactive	inactive	inactive	–	inactive	inactive	inactive	inactive	inactive	inactive	inactive	–	–	18.7% [at 6.95 µM] (inactive)	–	–
O=C1CCCCC1	inactive	inactive	inactive	inactive	inactive	inactive	inactive	inactive	inactive	inactive	inactive	inactive	inactive	–	–	–	–	–
CC(C)(N=C=O)c1cccc(C(C)(C)N=C=O)c1	inactive	inactive	inactive	inactive	inactive	inactive	inactive	inactive	inactive	inactive	inactive	inactive	inactive	inactive	inactive	–	–	–
Cc1cc(Cc2ccc(N)c(C)c2)ccc1N	inactive	inactive	inactive	inactive	inactive	inactive	inactive	inactive	inactive	inactive	–	inactive	inactive	inactive	inactive	–	–	–
O=C1O[C@H](CO)[C@@H](O)[C@H](O)[C@H]1O	inactive	inactive	inactive	inactive	inactive	inactive	inactive	inactive	inactive	inactive	inactive	–	inactive	inactive	inactive	–	–	–
CCCCOCCO	inactive	inactive	inactive	inactive	inactive	inactive	inactive	inactive	inactive	inactive	inactive	inactive	inactive	inactive	inactive	–	–	–
COC(=O)c1ccccc1O	inactive	inactive	inactive	inactive	inactive	inactive	inactive	inactive	inactive	inactive	–	43.8 µM (active) and inactive	inactive	inactive	inactive	–	–	–
Clc1ccc(Cl)c(Cl)c1Cl	inactive	inactive	inactive	inactive	inactive	inactive	inactive	inactive	inactive	inactive	–	inactive	inactive	–	–	–	–	–

Structure (SMILES)	Potency [1]	Potency [2]	outcome [3]	outcome [4]	outcome [5]	Potency [6]	Potency [7]	Potency [8]	Potency [9]	Potency [10]	Potency [11]	Potency [12]	Potency [13]	Potency [14]	Potency [15]	activity change, negative = cytotoxicity [6]	outcome [16]	outcome [17]
COC(=O)c1ccc(C(=O)OC)cc1	inactive	inactive	inactive	inactive	inactive	inactive	inactive	1.96 µM (active) and inactive	12.5 µM (active) and inactive	inactive	inactive	15.7 µM (active) and inactive	inactive	inactive	inactive	–	–	–
Nc1c(S(=O)(=O)O)cc(Br)c2c1C(=O)c1ccccc1C2=O	inactive	inactive	inactive	inactive	inactive	inactive	inactive	inactive	inactive	inactive	–	inactive	inactive	inactive	inactive	–	–	–
O=C(Cl)c1c(Cl)c(Cl)c(C(=O)Cl)c(Cl)c1Cl	inactive	inactive	inactive	inactive	inactive	inactive	inactive	inactive	inactive	inactive	inactive	–	inactive	inactive	inactive	–	–	–
C=C(C#N)C(=O)OCC	inactive	inactive	inactive	inactive	inactive	inactive	inactive	inactive	inactive	inactive	inactive	–	inactive	inactive	inactive	–	–	–
NS(=O)(=O)c1cc2c(cc1Cl)NC=NS2(=O)=O	inactive	inactive	inactive	inactive	inactive	inactive	inactive	inactive	inactive	inactive	inactive	–	inactive	inactive	inactive	–	inactive	inactive
CCOC(=O)/C=C\C(=O)OCC	inactive	inactive	inactive	inactive	inactive	inactive	inactive	inactive	inactive	inactive	inactive	–	inactive	inactive	inactive	–	–	–
C[C@@H]1O[C@@H](OC[C@H]2O[C@@H](Oc3c(-c4ccc(O)c(O)c4)oc4cc(O)cc(O)c4c3=O)[C@H](O)[C@@H](O)[C@@H]2O)[C@H](O)[C@H](O)[C@H]1O	inactive	inactive	inactive	inactive	inactive	inactive	inactive	inactive	inactive	inactive	inactive	–	inactive	inactive	inactive	–	–	–
Cc1ccc(N)c(S(=O)(=O)O)c1	inactive	inactive	inactive	inactive	inactive	inactive	inactive	inactive	inactive	inactive	inactive	inactive	inactive	inactive	inactive	–	–	–
Oc1c(Cl)cc(Cl)c(Cl)c1Cl	inactive	–	inactive	inactive	inactive	inactive	inactive	53.3 µM (active) and 61.1 µM (active)	inactive	inactive	inactive	15.2 µM (active) and 13.8 µM (active)	inactive	inactive	inactive	–	–	–
COCC(=O)O	inactive	inactive	inactive	inactive	inactive	inactive	inactive	inactive	inactive	inactive	inactive	–	inactive	inactive	inactive	–	–	–
OCC1CCCO1 (configuration not stated)	inactive	inactive	inactive	inactive	inactive	inactive	inactive	inactive	inactive	inactive	–	–	inactive	inactive	inactive	–	–	–
NCc1cccc(CN)c1	inactive	inactive	inactive	inactive	inactive	inactive	inactive	inactive	inactive	inactive	inactive	inactive	inactive	inactive	inactive	–	–	–
CCCCCCC(C)(C)S	inactive	inactive	inactive	inactive	inactive	inactive	inactive	inactive	inactive	inactive	inactive	inactive	inactive	inactive	inactive	–	–	–
O=[N+]([O-])C(CO)(CO)CO	inactive	inactive	inactive	inactive	inactive	inactive	inactive	inactive	inactive	inactive	inactive	inactive	inactive	inactive	inactive	–	–	–
CC1(C)CC(N=C=O)CC(C)(CN=C=O)C1 (configuration not stated)	inactive	inactive	inactive	inactive	inactive	inactive	inactive	inactive	inactive	inactive	inactive	–	inactive	inactive	inactive	–	–	–
CC1(C)O[C@@H]2C[C@H]3[C@@H]4C[C@H](F)C5=CC(=O)CC[C@]5(C)[C@H]4[C@@H](O)C[C@]3(C)[C@]2(C(=O)CO)O1	inactive	inactive	inactive	inactive	inactive	inactive	inactive	inactive	inactive	inactive	inactive	inactive	inactive	inactive	inactive	–	–	–
CCCCNC(N)=O	inactive	inactive	inactive	inactive	inactive	inactive	inactive	inactive	inactive	inactive	inactive	–	inactive	inactive	inactive	–	–	–
CCCCCCCCCC(=O)O	inactive	inactive	inactive	inactive	inactive	inactive	inactive	inactive	inactive	inactive	–	inactive	inactive	inactive	inactive	–	–	–
